Compound activity (PubChem)
Shown is part of a subset that was picked to be rich in hits.
miR122 inh: raises miR-122 sensor activity in Huh7 cells; Huh7 psiCHECK-miR122 Renilla luciferase sensor, 48 h; activation, % at 12.5 µM; 340,000 compounds, 0.14% hits;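 active = mean activation of 30% or more, with every replicate also reaching 30%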;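 also: 0% = median of neutral control wells and 100% = median of positive control wells; higher luciferase signal means stronger suppression of miR-122 activity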
* marks the source's active call; other numbers are inactive results.

SMILES	miR122 inh
CCCNC(=O)C[C@@H]1CC[C@H]2[C@H](COc3ccc(NC(=O)c4ccc5c(c4)OCO5)cc3C(=O)N2C)O1	-102
C[C@@H]1CN([C@H](C)CO)C(=O)c2cc(-c3cccc(F)c3)cnc2O[C@@H]1CN(C)C(=O)C1CCOCC1	-1
C[C@H](CO)N1C[C@H](C)[C@H](CN(C)Cc2ccc(C(=O)Nc3ccccc3N)cc2)Oc2ccc(NC(=O)C3CC3)cc2CC1=O	-165
COc1ccc(S(=O)(=O)N2CC[C@@H]3[C@@H](CO)N(C)c4ccc(-c5ccc(F)cc5)cc4[C@@H]32)cc1	-196
CO[C@H]1CN(C)C(=O)c2cc(NC(=O)NC(C)C)ccc2OC[C@H](C)N(C(=O)NC(C)C)C[C@H]1C	2
Cc1nn(Cc2ccc(Cl)c(Cl)c2)c(C)c1NC(=O)c1sc2ccccc2c1Cl	32*
CCOc1ccc(NS(=O)(=O)c2ccc(NC(=S)NC(=O)CC(C)C)cc2)cc1	-166
O=C(C1CCOCC1)N1[C@H](CO)[C@H]2c3ccccc3NC[C@H]21	42*
C[C@@H]1CN([C@H](C)CO)C(=O)c2cc(-c3cccc(F)c3)cnc2O[C@H]1CN(C)S(C)(=O)=O	2
O=C(Nc1ccccc1F)N1C[C@@H]2[C@H](c3ccccc31)[C@@H](CO)N2C(=O)C1CCCC1	-130
CCOC(=O)Nc1cc2c(c(N)n1)N=C(c1ccccc1)CN2	-119
CC(=O)Nc1ccc2c(c1)C(=O)N(C)[C@H]1CC[C@H](CC(=O)NC3CCCCC3)O[C@@H]1CO2	63*
O=C(Cc1ccccc1)N1C[C@@H]2[C@H](c3ccccc31)[C@H](CO)N2C(=O)Nc1ccc(F)cc1	-92
C[C@H]1CN([C@@H](C)CO)C(=O)c2cc(/C=C/c3ccccc3)cnc2O[C@H]1CN(C)C(=O)Nc1ccccc1F	3
C[C@H](CO)N1C[C@H](C)[C@H](CN(C)C(=O)CN(C)C)Oc2cc(-c3ccccc3)ccc2S1(=O)=O	2
C[C@H](CO)N1C[C@H](C)[C@@H](CN(C)C(=O)Nc2ccccc2)Oc2cc(C#C[C@@H](C)O)ccc2S1(=O)=O	-2
C[C@@H]1CN([C@@H](C)CO)S(=O)(=O)c2ccc(Br)cc2O[C@@H]1CN(C)Cc1ccccn1	-9
CO[C@@H]1CN(C)C(=O)c2cc(NC(C)=O)ccc2OC[C@H](C)N(C(=O)c2ccccc2)C[C@H]1C	0
COc1ccc(NC(=O)Nc2ccc3c(c2)OC[C@@H](C)NC[C@H](C)[C@@H](OC)CN(C)C3=O)cc1	-1
CCC(=O)N1[C@H](CN(C(C)C)S(C)(=O)=O)[C@@H](c2ccccc2)[C@@H]1CO	92*
CCC(=O)N(C)C[C@H]1Oc2ncc(C#C[C@H](C)O)cc2C(=O)N([C@H](C)CO)C[C@@H]1C	0
CC(C)CC#Cc1cnc2c(c1)C(=O)N([C@H](C)CO)C[C@H](C)[C@@H](CN(C)C(=O)Nc1cccc(F)c1)O2	18
CC(C)CC#Cc1cnc2c(c1)C(=O)N([C@H](C)CO)C[C@H](C)[C@@H](CN(C)C(=O)Cc1ccccc1)O2	-22
CCNC(=O)CCC(=O)Nc1cc(Cl)ccc1C	36*
C[C@H]1CN([C@@H](C)CO)S(=O)(=O)c2ccc(-c3ccc(C#N)cc3)cc2O[C@@H]1CN(C)C(=O)Nc1cc(F)ccc1F	-19
SMILES	miR122 inh
CC(C)C#Cc1ccc2c(c1)O[C@H](CN(C)C(=O)c1ccccc1)[C@H](C)CN([C@H](C)CO)S2(=O)=O	12
Cc1cc(Cl)c(Cl)cc1S(=O)(=O)NCCCn1ccnc1	-132
C[C@H]1CN([C@@H](C)CO)C(=O)c2cc(-c3ccc(C(=O)N(C)C)cc3)cnc2O[C@@H]1CN(C)Cc1ccc(C(=O)O)cc1	3
CC(C)C#Cc1ccc2c(c1)O[C@H](CN(C)C(=O)c1ccncc1)[C@@H](C)CN([C@@H](C)CO)S2(=O)=O	41*
C[C@@H]1CN([C@@H](C)CO)S(=O)(=O)c2ccc(C#CC3CC3)cc2O[C@@H]1CN(C)C(=O)c1cccc(F)c1	42*
COCC(=O)N(C)C[C@@H]1Oc2ncc(C#Cc3ccncc3)cc2C(=O)N([C@H](C)CO)C[C@H]1C	-7
COc1cccc(NC(=O)N(C)C[C@H]2Oc3cc(C#Cc4ccncc4)ccc3S(=O)(=O)N([C@H](C)CO)C[C@H]2C)c1	14
C[C@H](CO)N1C[C@H](C)[C@H](CN(C)S(=O)(=O)c2cn(C)cn2)Oc2ncc(Br)cc2C1=O	5
Cc1ccc(S(=O)(=O)Nc2cccc3c2O[C@@H](CN(C)Cc2ccc(Cl)c(Cl)c2)[C@H](C)CN([C@H](C)CO)C3=O)cc1	-110
COc1ccc(NS(=O)(=O)c2ccc(N3CCOCC3)c(NC(=O)c3ccc(F)cc3)c2)cc1	-179
COc1ccccc1C(=O)Nc1ccc2c(c1)C(=O)N(C)[C@H]1CC[C@H](CC(=O)NCc3ccc(Cl)c(Cl)c3)O[C@@H]1CO2	-139
COc1ccc(C#Cc2ccc3c(c2)O[C@H](CN(C)C(=O)NC2CCCCC2)[C@@H](C)CN([C@@H](C)CO)S3(=O)=O)cc1	-3
CCC(=O)Nc1cccc(C(=O)/C=C/c2ccccc2)c1	36*
C[C@@H]1CN([C@@H](C)CO)C(=O)c2cc(-c3ccc(C(=O)N(C)C)cc3)cnc2O[C@@H]1CN(C)Cc1ccc(C(=O)O)cc1	-1
C[C@@H]1CN([C@@H](C)CO)S(=O)(=O)c2ccc(-c3cccc(C#N)c3)cc2O[C@H]1CN(C)Cc1ccccn1	-3
COc1cccc(S(=O)(=O)N(C)C[C@H]2Oc3ncc(C#CCC(C)C)cc3C(=O)N([C@H](C)CO)C[C@@H]2C)c1	-48
CN(C)S(=O)(=O)c1ccc2c(c1)nc(CCC(=O)NCC1CCCCC1)n2C	-164
Cc1cc(OCC(O)CN2CCOCC2)cc(C)c1Cl (stereo not given)	-91
CCNC(=O)C[C@@H]1CC[C@H]2[C@@H](COc3ccc(NC(=O)Nc4ccc(F)cc4)cc3C(=O)N2C)O1	50*
Cc1ccc([N+](=O)[O-])cc1N(CC(=O)Nc1ccc(S(=O)(=O)Nc2cccc(C(F)(F)F)c2)cc1)S(C)(=O)=O	-123
CC(OC(=O)c1cccc(S(=O)(=O)Nc2cccc(C(F)(F)F)c2)c1)C(=O)Nc1ccc2c(c1)OCCO2 (stereo not given)	-101
COc1cccc(C(=O)Nc2ccc(C(=O)O)cc2)c1	-113
CCCN(C)C[C@@H]1Oc2cc(C#CC3CC3)ccc2S(=O)(=O)N([C@@H](C)CO)C[C@@H]1C	3
CN1C(=O)c2cc(NC(=O)c3cccs3)ccc2OC[C@@H]2O[C@@H](CC(=O)NCCN3CCCCC3)CC[C@H]21	83*
O=C(NCCCN1CCN(Cc2ccccc2)CC1)c1nnc(Cc2c(F)cccc2Cl)o1	-103
CCCC#Cc1cnc2c(c1)C(=O)N([C@@H](C)CO)C[C@@H](C)[C@@H](CN(C)Cc1cccnc1)O2	5
C[C@H](CO)N1C[C@H](C)[C@H](CN(C)Cc2ccc3c(c2)OCO3)Oc2ncc(Br)cc2C1=O	-3
C[C@@H]1CN([C@@H](C)CO)S(=O)(=O)c2ccc(C#C[C@@H](C)O)cc2O[C@@H]1CN(C)Cc1cncnc1	9
